A selection: hits, their analogues and other compounds. The true share with any hit is near 2.8%.
SENP7 inh = blocks the human protease SENP7. Q9BQF6. recombinant SENP7, Z-RLRGG-aminoluciferin luminescence, 40 min. inhibition, % at 5 µM. hit rate 1.5% among 330,000. AID 434973;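 active means inhibition above about 50% at the single test dose, limit read from the data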
Target sequence (Q9BQF6 706-1050 limits assumed): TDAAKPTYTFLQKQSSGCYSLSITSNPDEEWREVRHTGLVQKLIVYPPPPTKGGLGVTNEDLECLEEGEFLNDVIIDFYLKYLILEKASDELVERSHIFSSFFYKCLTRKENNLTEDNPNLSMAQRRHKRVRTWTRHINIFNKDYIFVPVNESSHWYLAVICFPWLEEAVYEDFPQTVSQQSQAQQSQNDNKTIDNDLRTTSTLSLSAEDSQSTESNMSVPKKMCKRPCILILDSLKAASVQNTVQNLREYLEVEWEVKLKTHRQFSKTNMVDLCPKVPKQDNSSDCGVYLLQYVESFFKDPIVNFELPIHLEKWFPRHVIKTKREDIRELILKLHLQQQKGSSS
SENP8 block-1 = inhibitors of human SENP8 protease | Q96LD8 | AID 2540 | purified SENP8, Z-RLRGG-aminoluciferin cleavage, luminescence | inhibition, % at 10 µM | hit rate 1.2% among 330,000; in the data active means inhibition above about 50%
Target sequence (Q96LD8 whole entry, looked up): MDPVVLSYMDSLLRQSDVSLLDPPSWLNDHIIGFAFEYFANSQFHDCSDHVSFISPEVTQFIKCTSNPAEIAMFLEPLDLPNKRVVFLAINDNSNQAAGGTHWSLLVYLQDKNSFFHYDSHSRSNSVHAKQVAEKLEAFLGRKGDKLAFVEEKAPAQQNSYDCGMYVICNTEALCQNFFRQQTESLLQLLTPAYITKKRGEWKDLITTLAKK
SENP6 inh = SENP6 protease inhibition; Q9GZR1; Recombinant SENP6 catalytic domain, aminoluciferin luminescence; inhibition, % at 10 µM; hit rate 1.8% among 330,000; AID 2599;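 active means inhibition above about 50% at the single tested dose, limit read from the data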
HSP90 refold inh = inhibitors of HSP90 luciferase refolding in rabbit reticulocyte lysate | luciferase refolding luminescence, 3 h | inhibition, % at 5.6 µM | hit rate 0.91% among 290,000 | AID 1789;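 active means inhibition above the screen-wide mean plus 3 SD, computed separately per campaign, cut at about 16% in these data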;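 further: inhibitors lower the luminescence because luciferase stays unfolded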
SENP8 block-2 = SENP8 (human) protease inhibition. recombinant SENP8, Nedd8 substrate fluorescence. inhibition, % at 20 µM. hit rate 0.64% among 360,000. AID 602440; in the data active means inhibition mostly above about 40%, no sharp cut-off; inactive means mostly below about 27%
SENP8 conf = confirmation of human SENP8 protease inhibitors. shares compounds with SENP7 inh. Recombinant SENP8, Z-RLRGG-aminoluciferin luminescence, 60 min. inhibition, % at 12.5 µM. hit rate 40% among 6,200. AID 488912;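 active means mean inhibition across replicates above about 50%, limit read from the data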
SENP6 confirm = confirmation of human SENP6 protease inhibitors; recombinant SENP6, Z-RLRGG-aminoluciferin luminescence; AID 488915; shares compounds with SENP7 inh; inhibition, % at 12.5 µM; hit rate 58% among 6,200
SENP7 confirm = human SENP7 inhibition, confirmed | shares compounds with SENP7 inh | recombinant SENP7, Z-RLRGG-aminoluciferin luminescence, 40 min | inhibition, % at 12.5 µM | hit rate 69% among 6,200
Casp3 select = inhibits human caspase-3 in SENP selectivity test; shares compounds with SENP7 inh; purified caspase-3, Z-DEVD-aminoluciferin luminescence, 60 min; inhibition, % at 12.5 µM; hit rate 60% among 6,200; AID 488918;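 active means mean inhibition above about 50%, limit read from the data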
Luc interf = counter-screen for SENP inhibitors: luminescence interference; shares compounds with SENP7 inh; Pre-incubated SENP8/Z-RLRGG-aminoluciferin, luciferase luminescence interference; inhibition, % at 12.5 µM; hit rate 39% among 6,200; AID 488919;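 active means mean inhibition above about 50% when retested at one dose, limit read from the data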
Hits are given with their value; . = inactive; / = no result shown.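 How the source made its calls, unless noted: active means mean inhibition above about 50% in the one-dose retest (limit read from the data); inactive means the rest.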

SMILES	SENP7 inh	SENP8 block-1	SENP6 inh	HSP90 refold inh	SENP8 block-2	SENP8 conf	SENP6 confirm	SENP7 confirm	Casp3 select	Luc interf
O=C(OCc1ccc(Cl)cc1)c1cnccn1	.	.	.	.	.	/	/	/	/	/
c1csc(-c2nc3ccccc3[nH]2)c1	.	.	53.0	.	.	.	.	69.2	65.9	.
COc1ccccc1/C=N/n1nnnc1N	.	.	.	.	.	/	/	/	/	/
COc1ccc(C(=O)Nc2ccc(NC(=O)CSc3nnc(-c4ccncc4)n3C)cc2)cc1	.	.	.	.	.	/	/	/	/	/
O=C(Nc1ccc(F)cc1)N(Cc1nnc2n1CCCCC2)c1ccccc1	.	.	.	.	.	/	/	/	/	/
Cc1nnc(SCc2nc3ccccc3s2)n1N	.	.	.	.	.	/	/	/	/	/
Cc1ccc(-c2nnc(SCC#N)n2N)cc1	.	.	.	.	.	/	/	/	/	/
O=C(O)C1C2C=CC(C3CC23)C1C(=O)O (stereo not given)	.	.	.	.	.	/	/	/	/	/
O=c1c2ccccc2nc(-c2ccco2)n1Cc1ccccc1	69	63	77	.	.	79	76	89	78	77
Cc1cc(N/N=C/c2ccccc2O)c2ccccc2n1	.	.	.	.	.	/	/	/	/	/
OC(COc1ccc2c(c1)OCO2)CN1CCN(c2ccccc2)CC1 (stereo not given)	.	.	.	.	.	/	/	/	/	/
CCOc1ccc(-n2nc3cc(C)c(N)cc3n2)cc1	.	.	73	.	.	.	74	94	.	.
O=C(O)c1ccc(/C=N/N2CCN(c3ccccc3)CC2)cc1	72.5	61.7	61.6	.	.	.	.	.	.	.
CC(=O)Nc1ccc2ccccc2c1	.	.	.	.	.	/	/	/	/	/
Cc1nc(C)c(-c2ccc(SCc3ccccc3C)nn2)s1	.	.	.	.	.	/	/	/	/	/
CC(N=Cc1cc([N+](=O)[O-])ccc1O)c1ccccc1 (stereo not given)	.	.	.	.	.	/	/	/	/	/
CCCC(=O)Nc1ccc(C#Cc2ccccc2)cc1	51	.	.	.	.	.	.	.	.	.
N#Cc1ccc(C(=O)Nc2nnc(-c3ccccn3)o2)cc1	58	51	69	.	.	64	60	89	86	56
CC1C(=O)N(Cc2ccc(F)cc2)c2ccccc2N1C(=O)c1c(F)cccc1F (stereo not given)	.	.	.	.	.	/	/	/	/	/
NS(=O)(=O)c1ccc2nc(NC(=O)Nc3ccccc3F)sc2c1	59	59	76	.	.	69	71	90	58	76
NS(=O)(=O)c1ccc(-c2ccc(/C=N/Nc3ccc(C(=O)O)cc3)o2)cc1	.	.	.	.	.	/	/	/	/	/
CCOC(=O)c1sc(NC(=O)c2cccs2)cc1C	91	66	83	.	.	.	75	98	81	.
Cc1ccc(S(=O)(=O)Oc2cccc(/C=N/Nc3ccc(C(=O)O)cc3)c2)cc1	62	88	.	.	.	.	96	101	.	90
COC(=O)c1nn(-c2ccc(-c3ccccc3)cc2)cc1O	97	93	97	.	.	92	98	102	95	88
COCCn1c(C)cc(/C=C2/NC(=O)N(c3cccc(Cl)c3)C2=O)c1C	.	.	.	.	.	/	/	/	/	/
SMILES	SENP7 inh	SENP8 block-1	SENP6 inh	HSP90 refold inh	SENP8 block-2	SENP8 conf	SENP6 confirm	SENP7 confirm	Casp3 select	Luc interf
CCOC(=O)c1oc2ccc(S(=O)(=O)N3CCOCC3)cc2c1C	.	.	.	.	.	/	/	/	/	/
CS/C(N)=N/N=C/c1cc(C)ccc1O	62.9	53.9	.	.	.	.	59.5	84.8	63.9	66.4
CC(=O)Nc1ccc(NC(=O)c2cc([N+](=O)[O-])cc([N+](=O)[O-])c2)cc1	.	.	.	.	.	/	/	/	/	/
CCCNC(=O)CSc1nnc(-c2ccccc2Br)n1-c1cccc(C(F)(F)F)c1	54	.	.	.	.	.	.	.	.	.
O=c1c2ccccc2nc2oc3ccccc3n12	80	74	88	.	.	.	.	70	82	.
Cc1ccc(C(=O)Nc2nc(=O)n(C)s2)cc1	.	.	.	.	.	/	/	/	/	/
CC(C)(C)c1cc(=O)n2c(C#N)c(C#N)nc2[nH]1	.	.	.	.	.	/	/	/	/	/
O=c1[nH]c(Nc2ccc(F)cc2)cc2ccccc12	91.8	84.5	84.7	16.4	.	52.0	76.3	.	.	.
O=[N+]([O-])c1cccc(/C=C/c2nc[nH]c2[N+](=O)[O-])c1	.	57	70	.	.	.	.	.	.	.
COc1ccc(NC(=O)c2cccs2)cc1	.	.	60	.	.	.	.	74	79	62
O=[N+]([O-])c1ccc(NN=Cc2cccc([N+](=O)[O-])c2)cc1	/	/	/	/	.	/	/	/	/	/
COc1ccc(C)cc1NC(=O)C1CCCN(S(=O)(=O)c2cccnc2)C1 (stereo not given)	.	60	.	.	.	.	.	.	.	.
c1cnc2c(SCc3ccc(-c4nnco4)cc3)cccc2c1	.	.	.	.	.	/	/	/	/	/
COc1cc(/C=N/O)ccc1OCc1ccc(Cl)cc1	59	.	75	.	/	64	64	86	.	68
O=c1nc2c(-c3cccc(Br)c3)n[nH]n2c2ccccc12	80	92	88	.	.	.	.	.	61	.
COc1cc(/C=N/Nc2nncc3ccccc23)cc(OC)c1OC	78.3	58.8	69.6	.	.	77.1	75.4	93.5	81.5	70.6
CC1(C(=O)Nc2ccc3c(c2)OCCO3)CCN1Cc1ccc(-c2ccccn2)cc1 (stereo not given)	/	/	/	/	.	/	/	/	/	/
NS(=O)(=O)c1ccc(NN=C2CCCCC2)c([N+](=O)[O-])c1	.	.	.	.	.	/	/	/	/	/
O=c1c2ccccc2cnn1-c1ccc(Br)cc1	66	.	58	.	.	.	.	67	67	.
Cn1c(/N=C/c2c[nH]c3ccccc23)nc2ccccc21	93.0	94.2	95.0	.	.	95.8	96.8	102.9	94.3	.
c1ccc2sc(NN=C3CCCCCC3)nc2c1	83	81	91	.	.	89	94	101	87	54
Cc1ccc(NC(=O)c2cnn(-c3ccccc3)c2C)cc1	67.1	.	66.3	.	.	67.1	63.7	88.6	70.0	.
Cc1ccc(C(=O)NNc2cc(N3CCCC3)nc(N3CCCC3)n2)cc1	.	95.3	82.2	.	/	51.9	87.0	50.4	.	.
